Screening data from PubChem BioAssay.
Hits are enriched below; roughly 12% of the tested compounds scored in any of these assays.
Pf growth 96h: P. falciparum growth inhibition at 96 hours; 6.9% of 320,000 active; Potency, µM (doses to about 28.7 µM), most hits filed as inhibitors; P. falciparum luciferase reporter growth, 96 h
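P. falciparum expressing integrated firefly luciferase grown in erythrocytes (2% hematocrit, 0.05% parasitemia final) with compounds for 96 hours at 37 C, 5% CO2. Growth inhibition read as loss of luminescence after adding luciferase detection reagent.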
Sm TGR inh: inhibitors of Schistosoma mansoni thioredoxin glutathione reductase. AID 485364. purified TGR, DTNB reduction, TNB absorbance 405 nm. Potency, µM (series often up to 114 µM), most hits filed as inhibitors. Q962Y6. 3% of 360,000 active; also: nearly all actives have a fitted effect of over 60% in size
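TGR 20 nM + NADPH 100 uM (dispensed conc.), cpd preinc 15 min RT; start with NADPH (500 uM addition) then DTNB (15 mM addition). Kinetic TNB absorbance, 405 nm filter. Four-parameter Hill fit across titration.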
SARS PLP yeast: inhibitors of SARS-CoV papain-like protease in yeast; S. cerevisiae expressing SARS-CoV PLpro, growth rescue; Potency, µM (series often up to 32.9 µM), most hits filed as activators; 0.19% of 330,000 active; calls by dose curve; also: nearly all actives have a fitted effect of over 55% in size
Pf growth 48h: inhibits P. falciparum growth in the first generation, 48 h. P. falciparum luciferase growth in erythrocytes, 48 h. Potency, µM (top dose mostly 28.7 µM), actives largely listed as inhibitors. 5.9% of 310,000 active. AID 504832
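Here the parasites carry a stable luciferase gene and grow inside erythrocytes in Albumax-based RPMI medium with compound for one erythrocytic cycle. Activity is scored as loss of luminescent signal.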
Each line names hits and unclear results; the compound was inactive in the other large screens; ! = not active in a repeat. Unless noted, calls follow the shape of the dose curve; as a rule, active = well fitted curve in the direction sought with a large enough effect; inconclusive = small, poorly fitted or top-dose-only effect, or another doubt; inactive = no such curve, though single readings can be large; an effect the other way counts as inactive or inconclusive.

COc1ccc(S(=O)(=O)N2CCCCC2)cc1NC(=O)c1ccc(CS(C)(=O)=O)cc1	Pf growth 48h inconclusive
C=CCn1c(NC(=O)c2ccco2)c(S(=O)(=O)c2ccccc2)c2nc3ccccc3nc21	Sm TGR inh 45µM
CCN(CC)CCC(c1cc(OC)c(OC)c(OC)c1)c1c(O)cc(OC)cc1OC (stereo unspecified)	Pf growth 96h 2.94µM, Sm TGR inh inconclusive, Pf growth 48h 3.29µM
CC(=O)c1cccc(NC(=O)c2oc(=O)c3ccccc3c2-c2ccccc2)c1	none (no result: Pf growth 96h, SARS PLP yeast, Pf growth 48h)
O=C(NCCc1ccccn1)c1cccc(S(=O)(=O)N2CCc3ccccc32)c1	Pf growth 96h inconclusive, Sm TGR inh 40µM, Pf growth 48h inconclusive
Nc1c(N(CCO)C(=O)/C=C/c2ccco2)c(=O)[nH]c(=O)n1Cc1ccccc1	Sm TGR inh 50.1µM
O=C(CSc1ncnc2sccc12)NCc1ccc2c(c1)OCO2	Pf growth 96h inconclusive, Pf growth 48h inconclusive
O=C1[C@@H](Oc2ccccc2)[C@@H](c2cnc3ccccc3c2)N1c1ccccc1	none (no result: Pf growth 96h, Sm TGR inh, Pf growth 48h)
O=C(CSc1nnc(Nc2ccccc2)s1)NCc1cccs1	Pf growth 96h 12µM
C=CCn1c(O)c(C(CC)=Nc2ccc(N(C)C)cc2)c(=O)[nH]c1=O	Pf growth 96h 1.7µM, Sm TGR inh 32µM, Pf growth 48h 0.66µM
CC(C)Cc1cc(C(C)(C)C)ccc1OC(=S)N(C)C	none
CCCN(C(=O)COC(=O)CCOc1ccccc1)c1c(N)n(Cc2ccccc2)c(=O)[nH]c1=O	Pf growth 96h inconclusive
NCC(=O)Nc1ccc(Cl)cc1C(=O)c1ccc[nH]1	Pf growth 96h 5.2µM, Pf growth 48h inconclusive
Cc1nc2c(C(=O)NCCCN(CC(C)C)CC(C)C)cnn2c(C)c1Cc1c(F)cccc1Cl	none (no result: Pf growth 96h, SARS PLP yeast, Pf growth 48h)
CCCCC(=NCCc1c(C)[nH]c2ccccc12)C1=C(O)CC(c2ccccc2)CC1=O (stereo unspecified)	Pf growth 96h inconclusive, Pf growth 48h 9.3µM
COc1cc(O)c(C(CC(=O)N2CCN(c3ccccc3)CC2)c2ccc3c(c2)OCO3)c(OC)c1 (stereo unspecified)	Pf growth 96h inconclusive, Pf growth 48h inconclusive
NC(=O)c1ccc(S(=O)(=O)N2CCSCC2)cc1	Pf growth 96h 10.4µM
CC(NC(=O)C(C)N1CCN(S(=O)(=O)c2ccccc2)CC1)c1ccccc1 (stereo unspecified)	Pf growth 96h inconclusive
COc1ccc(N2C(=O)CC(n3cnc4ccccc43)C2=O)cc1 (stereo unspecified)	Pf growth 96h inconclusive (no result: Pf growth 48h)
Cc1c(C(=O)O)sc2nc(/C=C/c3ccccc3OC(F)F)[nH]c(=O)c12	Pf growth 96h 13µM
COc1cccc(C2CC(c3cccc(OC)c3)n3nc(N)nc3N2)c1 (stereo unspecified)	Pf growth 96h 11.7µM
C=CCn1c(O)c(C(CC)=NCCc2ccccc2)c(=O)[nH]c1=O	Pf growth 96h inconclusive, Sm TGR inh 89µM (no result: Pf growth 48h)
COc1cc(C(=O)NC(C)CCn2cccn2)ccc1OC1CCN(C(C)=O)CC1 (stereo unspecified)	Pf growth 96h inconclusive
C#CCOCCOCCOCCNc1nc(N2CCN(C(=O)[C@H]([C@@H](C)CC)n3cc([C@@H](N)CC(C)C)nn3)CC2)nc(N2CCN(C(=O)[C@H](Cc3ccc(O)cc3)n3cc([C@@H](N)C(C)CC)nn3)CC2)n1 (stereo partly specified)	Pf growth 96h 5.2µM, Pf growth 48h 5.2µM
CN(C/C=C\c1ccccc1)Cc1cccc2ccccc12	none (no result: Sm TGR inh, SARS PLP yeast, Pf growth 48h)
CCc1nnc(NC(=O)CSc2nnc(-c3ccco3)n2C)s1	none
CCOC(=O)Cc1c(C)c2ccc(N(CC)CC)cc2oc1=O	Pf growth 48h 3.7µM
COc1ccccc1NC1=C(Cl)C(=O)N(c2ccccc2)C1=O	none
COc1ccc(N2C(=O)CC(n3c(CCCCO)nc4ccccc43)C2=O)cc1 (stereo unspecified)	Sm TGR inh 8.91µM
COc1ccc(OC)c(-n2c(C)cc(/C=C3\C(=N)N4N=C(CC(=O)N5CCOCC5)SC4=NC3=O)c2C)c1	Pf growth 96h 11.7µM, Pf growth 48h inconclusive
CC(=O)c1ccc(S(=O)(=O)N2CCCC2)cc1	Sm TGR inh 44.7µM (no result: Pf growth 96h)
COc1ccc(S(=O)(=O)c2c(N)n(Cc3ccco3)c3nc4ccccc4nc23)cc1	Sm TGR inh inconclusive, Pf growth 48h inconclusive
Cc1ccccn1	none (no result: Sm TGR inh, SARS PLP yeast)
CC(C)(C)c1ccc(C(=O)N2CCN(S(=O)(=O)c3ccc(Br)s3)CC2)cc1	Pf growth 96h 10µM, Pf growth 48h 6.6µM
CCOC(=O)C1CCCN(C(=O)c2cnn3c(C(F)F)cc(-c4ccc(C)cc4)nc23)C1 (stereo unspecified)	Pf growth 48h 4.7µM (no result: Pf growth 96h)
CSc1ccc(CCNC(=O)CCc2c(C)nc3cc(-c4ccccc4)nn3c2C)cc1	none (no result: Pf growth 96h, SARS PLP yeast, Pf growth 48h)
CC(Oc1ccccc1)C(=O)N1CCN(c2ccc(N3CCCCCC3)nn2)CC1 (stereo unspecified)	Pf growth 96h 10µM, Pf growth 48h inconclusive
C[C@H](OC(=O)NCc1ccc(C(F)(F)F)cc1)[C@@H]1O[C@@]2(C)CCC[C@@H]1O2	none
COC(=O)C/C=N/N=C1/NC(=O)/C(=C/C(=O)O)S1	Pf growth 96h 9.3µM, Sm TGR inh inconclusive, Pf growth 48h inconclusive
C=CCn1c(NC(=O)c2ccc(Br)o2)c(S(=O)(=O)c2ccccc2)c2nc3ccccc3nc21	Sm TGR inh inconclusive
O=[N+]([O-])c1ccc(O)c(C=Nc2ccc3nc(-c4ccccc4)[nH]c3c2)c1	Pf growth 96h 1.5µM
C=CCNC(=O)c1c(N)n(Cc2ccco2)c2nc3ccccc3nc12	Sm TGR inh 45µM
Cc1c(C)c2ccc(OC(C)C(=O)NC3CC(C)(C)NC(C)(C)C3)cc2oc1=O (stereo unspecified)	Pf growth 48h inconclusive
CC1C(=O)N(Cc2ccccc2F)c2ccccc2N1C(=O)c1c(F)cccc1F (stereo unspecified)	Pf growth 96h inconclusive, Pf growth 48h inconclusive
O/N=C(/CN(O)/C=C1/C=CC=N1)c1cccs1	Pf growth 96h 15µM
COc1ccc(/C=C2\SC(=O)N(CC(=O)NNC(=O)c3ccccc3O)C2=O)cc1	Pf growth 96h 3.29µM
CCOC(=O)c1cnc(-n2nc(C)cc2C)nc1Nc1ccc2c(c1)OCO2	Pf growth 96h 15µM
COc1ccc(NC(=S)NC(NC(=O)CCl)C(Cl)(Cl)Cl)c([N+](=O)[O-])c1 (stereo unspecified)	Sm TGR inh 2.8µM
CN(C)C1C(=O)C(C(N)=O)=C(O)C2(O)C(=O)C3=C(O)c4c(O)cccc4C(C)(O)C3CC12 (stereo unspecified)	Pf growth 96h 0.93µM, Pf growth 48h inconclusive
Nc1nc2[nH]cc(CCc3ccc(C(=O)NC(CCC(=O)O)C(=O)O)cc3)c2c(=O)[nH]1 (stereo unspecified)	Pf growth 96h 1.3µM, Pf growth 48h 0.67µM (no result: Sm TGR inh, SARS PLP yeast)
Cc1csc2nc(CCNS(=O)(=O)c3ccccc3)cn12	none (no result: Pf growth 96h, SARS PLP yeast, Pf growth 48h)
COc1cc(O)c(C(CCN2CCN(c3ccccc3)CC2)c2ccc3c(c2)OCO3)c(OC)c1 (stereo unspecified)	Pf growth 96h 0.329µM, Pf growth 48h 0.828µM
CN(CC(=O)Nc1ccc(F)cc1)C(=O)C1CCN(C(=O)Nc2ccccc2)CC1	Pf growth 96h inconclusive, Pf growth 48h inconclusive
COC(=O)CCN(Cc1ccccc1)S(=O)(=O)c1ccccc1Br	none (no result: Pf growth 96h, Sm TGR inh, Pf growth 48h)
Cc1ccc(C)c(NS(=O)(=O)c2c(C)ccc3nsnc23)c1	Pf growth 96h inconclusive
CCOC(=O)c1c(N)n(-c2ccc(N)cc2)c2nc3ccccc3nc12	Pf growth 96h inconclusive, Pf growth 48h inconclusive
